Laboratory results taken from the antibiotic and cytotoxicity screens of Wong et al. (2023).
Out of some 39,000 compounds screened, about 3,300 (8.5%) were called active. For the sample, actives were picked, then their nearest neighbours and some compounds at random.

What follows are molecules tested on HepG2 (assay: cytotoxicity call (relative viability < 0.9)). Conditions: 10 µM.

Row | Compound | cytotoxicity call
1 | C[C@@H]1CCCCO[C@@H](CN(C)Cc2ccncc2)[C@H](C)CN([C@H](C)CO)C(=O)c2cc(NC(=O)C3CCCCC3)ccc2O1 | inactive
2 | Cc1ccc2nc(-c3ccc(NC(=O)C4CCC4)cc3)sc2c1 | inactive
3 | C[C@H]1CCCCO[C@@H](CN(C)Cc2ccc(C(F)(F)F)cc2)[C@@H](C)CN([C@@H](C)CO)C(=O)c2cc(NC(=O)NC3CCCCC3)ccc2O1 | active
4 | C[C@H](CO)N1C[C@H](C)[C@@H](CN(C)Cc2ccccc2)OCCCC[C@H](C)Oc2ccc(NS(=O)(=O)c3ccc(Cl)cc3)cc2C1=O | inactive
5 | C[C@H]1CN([C@@H](C)CO)C(=O)CCCn2nncc2CO[C@@H]1CN(C)C(=O)C1CC1 | inactive
6 | C[C@H]1CN([C@@H](C)CO)C(=O)c2cccc(NC(=O)Nc3ccc(C(F)(F)F)cc3)c2O[C@H]1CN(C)CC1CCCCC1 | active
7 | C[C@@H]1CN([C@@H](C)CO)C(=O)c2cc(NC(=O)Nc3ccc(C(F)(F)F)cc3)ccc2O[C@@H]1CN(C)C(=O)NC1CCCCC1 | active
8 | C[C@H](CO)N1C[C@H](C)[C@@H](CN(C)Cc2ccc(C(F)(F)F)cc2)Oc2ccc(NC(=O)CCC(F)(F)F)cc2CC1=O | inactive
9 | COc1ccc(S(=O)(=O)Nc2ccc3c(c2)C(=O)N([C@H](C)CO)C[C@@H](C)[C@@H](CN(C)Cc2ccc(Oc4ccccc4)cc2)O3)cc1 | inactive
10 | C=CCC[C@@H](Cc1ccc(F)cc1)C(=O)OC[C@@H](Cc1c[nH]c2ccccc12)NC(=O)[C@@H](CC=C)CC(=O)N[C@@H](CO)Cc1ccccc1 | inactive
11 | C[C@@H]1CN([C@@H](C)CO)C(=O)c2cc(NC(=O)C3CCCCC3)ccc2O[C@@H](C)CCCCO[C@H]1CN(C)C(=O)C1CCCCC1 | inactive
12 | C[C@@H]1CN([C@@H](C)CO)C(=O)c2cc(NC(=O)Nc3cccc4ccccc34)ccc2O[C@@H]1CN(C)Cc1ccc(C(F)(F)F)cc1 | active
13 | C[C@@H]1CCCCO[C@H](CN(C)C(=O)Nc2ccc(C(F)(F)F)cc2)[C@H](C)CN([C@@H](C)CO)C(=O)c2cc(NS(=O)(=O)c3cccs3)ccc2O1 | inactive
14 | CC(C)NC(=O)N(C)C[C@H]1Oc2ccc(NC(=O)CCC(F)(F)F)cc2CC(=O)N([C@H](C)CO)C[C@@H]1C | inactive
15 | COc1ccc(S(=O)(=O)Nc2ccc3c(c2)C(=O)N([C@H](C)CO)C[C@@H](C)[C@@H](CN(C)CC2CC2)O3)cc1 | inactive
16 | C[C@@H]1CN([C@@H](C)CO)C(=O)c2cc(NS(C)(=O)=O)ccc2O[C@@H](C)CCCCO[C@@H]1CN(C)S(=O)(=O)c1cn(C)cn1 | inactive
17 | Cc1ccc(S(=O)(=O)N(C)C[C@@H]2Oc3cc(C#Cc4ccccc4)ccc3S(=O)(=O)N([C@H](C)CO)C[C@H]2C)cc1 | inactive
